Records with an inconclusive call do not appear. The source made the active and inactive calls.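 The calls were made as follows, unless noted: active = percent response above 42, roughly 3 SD of non-fluorescent test compounds; inactive = the rest.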
Key:
[1] = yeast TOR pathway RPL19A-GFP modulators, primary screen, cell-based, S. cerevisiae, multiplex flow cytometry (AID 1862; in the data active = percent of DMSO control GFP below about 86%;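 also: lower values mimic rapamycin by blocking the RPL19A rise seen in DMSO cells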); settings: S. cerevisiae RPL19A-GFP strain, flow cytometry fluorescence, 3 h; at 10 µM; stronger effect = lower value
[2] = modulators of MEP2-GFP levels in yeast, primary screen, S. cerevisiae, multiplex flow cytometry (AID 1867;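 active = GFP response, as percent of the DMSO control, above the screen-wide mean plus 3 SD, about 139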;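 also: median GFP channel fluorescence of barcode-gated MEP2-GFP cells measured by flow cytometry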); settings: S. cerevisiae MEP2-GFP strain, 3 h, at 10 µM, stronger effect = higher value, 100% means same as DMSO wells
[3] = modulators of CIT2-GFP expression in yeast, primary screen, S. cerevisiae, GFP fusion, multiplex flow cytometry (AID 1870;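 active = percent response above a set limit, the screen-wide mean plus 3 SD, cut at about 130% in these data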;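 also: barcoded CIT2-GFP strain pooled with four other GFP strains with rapamycin as positive control; median GFP fluorescence per well over plate mean of DMSO wells so 100% = DMSO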); settings: 3 h, at 10 µM, stronger effect = higher value
[4] = modulators of LAP4-GFP expression in yeast, primary screen, S. cerevisiae, multiplex flow cytometry (AID 1873;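 active = GFP signal, as percent of the solvent control, above the screen mean plus 3 SD, about 149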); settings: 3 h, at 10 µM, stronger effect = higher value
[5] = RPL19A-GFP modulators, yeast TOR pathway, confirmation, cell-based, S. cerevisiae, flow cytometry, cherry picks, mother/daughter gates (AID 2270;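 active = GFP response below 50% of the DMSO control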); settings: S. cerevisiae RPL19A-GFP strain, 3 h, at 10 µM, stronger effect = lower value, 100 = same GFP as DMSO wells
[6] = LAP4-GFP expression modulators in yeast, confirmation, cell-based, cherry picks, flow cytometry, mother/daughter gates (AID 2271;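 active = GFP response above 150% of the DMSO control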;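 also: ratio of sample to DMSO plate mean so 100% equals DMSO level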); settings: S. cerevisiae LAP4-GFP strain, 3 h, at 10 µM, stronger effect = higher value, 100 means same as DMSO control
[7] = modulators of MEP2-GFP levels in yeast, confirmation, S. cerevisiae, flow cytometry GFP, cherry picks (AID 2272;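 active = GFP response above 150% of the DMSO control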;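 also: ratio of well signal to plate DMSO mean so 100% equals DMSO level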); settings: S. cerevisiae MEP2-GFP strain, 3 h, at 10 µM, stronger effect = higher value
[8] = modulators of CIT2-GFP expression in yeast, confirmation, S. cerevisiae, GFP fusion, cherry picks, mother/daughter gates (AID 2274;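 active = GFP response above 150% of the DMSO level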); settings: S. cerevisiae CIT2-GFP strain, flow cytometry, 3 h, at 10 µM, stronger effect = higher value
[9] = inhibitors of CD8+ T cell-vesicle binding, pilot screen, LFA-1/ICAM-1 modulator project, MLPCN validation set, flow cytometry (AID 2523;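 active = response below a set limit, under 55% cells CD8-positive and vesicle-bound, and CD8 cells' 90th-percentile brightness under 279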;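 as to vesicle binding response: mean PE anti-B7-1 fluorescence of CD8+ cells relative to row control; 100% = QL9-loaded vesicles with DMSO vehicle in the same plate row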); settings: 2C mouse CD8+ T cells, at 7 µM, stronger effect = lower value; double positive events: measured here: CD8+/vesicle+ event percentage
[10] = target: Integrin beta-1 (Homo sapiens) + Integrin alpha-4 (Homo sapiens) (UniProt P13612+P05556); test: inhibition of HUTS-21 binding to VLA-4, pilot screen, VLA-4 allosteric modulator project, U937 cells, HUTS-21 mAb, flow cytometry, validation set (AID 2674;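 active = inhibition above 50%, about 3 SD of the validation set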;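 also: antibody binding induced by the VLA-4 ligand LDV present at three times its Kd; 0% = LDV ligand with antibody and no compound and 100% = antibody without LDV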); settings: HUTS-21 LIBS mAb binding, at 6.7 µM, stronger effect = higher value, binding induced by LDV ligand
[11] = superoxide lowering in aged yeast cells, pilot screen, validation compound set (AID 2706;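 active = superoxide response below 65% of plate, a cut near 3 SD across the whole screen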;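 also: yeast exposed to compound for one week at 30 degrees C before staining; 100% = mean of all compound wells on the same plate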); settings: S. cerevisiae aging, superoxide DHE fluorescence; at 10 µM, stronger effect = lower value
[12] = target: Beta-adrenergic receptor kinase 1 (Homo sapiens) (UniProt P25098); test: GRK2 binders displacing RNA aptamer, biochemical, validation, human GRK2, bead flow cytometry (AID 488806;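 active = aptamer binding inhibition above 30%, about 3 SD of noise from non-fluorescent compounds; inactive = inhibition at or below 30%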); settings: bead-bound GRK2, FAM-aptamer displacement, at 10 µM, stronger effect = higher value
[13] = target: Beta-2 adrenergic receptor (Homo sapiens) (UniProt P07550); test: beta2AR agonists driving receptor internalization, pilot screen, cell-based, FAP fluorogen, flow cytometry, validation set (AID 504459); settings: Am2.2-beta2AR cells, FAP surface receptor flow cytometry; at 10 µM; stronger effect = higher value;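 also: agonist-driven loss of surface beta2AR via internalization measured by FAP dye flow cytometry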
[14] = target: AP-2 complex subunit beta (Homo sapiens) (UniProt P63010); test: inhibitors of arrestin peptide binding to AP2, pilot screen, biochemical, validation set, GST-AP2 beads, flow cytometry (AID 504541;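 active = inhibition above 54%, about 3 SD of non-fluorescent compounds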;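 also: AP2 carries R879A mutation and is captured from E. coli lysate; bead-bound FITC arrestin peptide fluorescence measuring arrestin peptide binding to AP2; 0% = DMSO wells and 100% = excess unlabeled arrestin peptide control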); settings: FITC arrestin peptide, at 10 µM, stronger effect = higher value, AP2 beta2 appendage fragment, R879A mutant
[15] = yeast V-ATPase proton transport modulators, S. cerevisiae, pHLuorin, HTS validation (AID 504600; in the data active = response above about 15%;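 also: plate controls were DMSO for no effect and reference compound for full effect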); settings: S. cerevisiae pHLuorin cytosolic pH, at 10 µM, stronger effect = higher value
[16] = system: anti-desmoglein-3 scFv antibody binding to human DSG3; test: inhibitors of anti-DSG3 scFv binding to DSG3, pilot screen, biochemical, validation compound set, bead-based, flow cytometry (AID 588368;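 active = binding below the plate cutoff, the plate median minus 3 SD, with a reading above zero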;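 also: signal is the median channel fluorescence of bead-bound GFP antibody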); settings: Protein G beads, DSG3-Fc, scFv-GFP binding, at 10 µM, stronger effect = lower value
[17] = inhibitors of fungal efflux pumps CDR1, CDR2, MDR1, pilot screen, validation compound set, multiplex, phenotypic (AID 588506;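 active = efflux inhibition above 0.42, the validation set average plus 4 SD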;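 also: Nile Red retained in cells so higher fluorescence means more efflux inhibition; 0 = negative control wells and 1 = enniatin B 25 µM full block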); settings: S. cerevisiae pump-expressing triplex, Nile Red efflux flow cytometry; at 10 µM; stronger effect = higher value; the pumps come from Candida albicans
[18] = target: ATP-binding cassette sub-family B member 6 (Homo sapiens) (UniProt Q9NP58); test: ABCB6 transporter inhibitors, pilot screen, K562-ABCB6 cells, flow cytometry, validation set (AID 588550;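 active = inhibition above the screen-wide mean plus 3 SD, about 51%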;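 also: 0% = DMSO wells and 100% = benzethonium chloride 70 µM positive control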); settings: K562-ABCB6 porphyrin accumulation, 1 h, at 10 µM, stronger effect = higher value
[19] = promoters of myeloid differentiation in arrested cells, primary screen, cell-based, GFP/MAC1 double positive, flow cytometry, validation set (AID 588685;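 active = differentiation response of at least 50%, scaled between solvent and reference control, from cells with both markers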;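 also: compound exposure lasts four days before antibody staining and flow analysis; 0% = DMSO wells and 100% = 5 µM fulvestrant positive control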); settings: ER-HoxA9 marrow cells, stronger effect = higher value, normalized: vehicle 0, fulvestrant 100
[20] = modulators of AGP1-GFP expression in yeast TOR pathway, primary screen, cell-based, multiplex flow cytometry, S. cerevisiae (AID 1887;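 active = GFP signal above the screen-wide mean plus 3 SD, that is over about 124.5% of the solvent control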;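 also: AGP1-GFP fusion strain of S. cerevisiae within a five-strain barcoded multiplex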); settings: 3 h, at 10 µM, stronger effect = higher value
[21] = measured here: daughter cell gate
[22] = measured here: mother cell gate
[23] = measured here: daughter cell gate response
[24] = measured here: mother cell gate response

Chain of Beta-2 adrenergic receptor (Homo sapiens) (P07550 whole entry, looked up): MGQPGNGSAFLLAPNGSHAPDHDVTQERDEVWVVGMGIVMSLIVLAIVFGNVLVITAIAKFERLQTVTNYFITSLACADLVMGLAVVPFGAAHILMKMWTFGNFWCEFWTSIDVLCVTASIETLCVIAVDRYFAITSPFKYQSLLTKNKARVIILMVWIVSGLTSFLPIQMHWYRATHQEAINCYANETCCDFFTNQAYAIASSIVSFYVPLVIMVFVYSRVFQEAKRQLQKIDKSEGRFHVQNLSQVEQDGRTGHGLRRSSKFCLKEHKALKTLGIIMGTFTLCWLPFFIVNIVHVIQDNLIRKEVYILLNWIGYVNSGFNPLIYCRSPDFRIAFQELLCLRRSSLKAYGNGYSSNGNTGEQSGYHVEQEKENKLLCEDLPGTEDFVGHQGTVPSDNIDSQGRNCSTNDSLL
Chain of Beta-adrenergic receptor kinase 1 (Homo sapiens) (P25098 whole entry, looked up): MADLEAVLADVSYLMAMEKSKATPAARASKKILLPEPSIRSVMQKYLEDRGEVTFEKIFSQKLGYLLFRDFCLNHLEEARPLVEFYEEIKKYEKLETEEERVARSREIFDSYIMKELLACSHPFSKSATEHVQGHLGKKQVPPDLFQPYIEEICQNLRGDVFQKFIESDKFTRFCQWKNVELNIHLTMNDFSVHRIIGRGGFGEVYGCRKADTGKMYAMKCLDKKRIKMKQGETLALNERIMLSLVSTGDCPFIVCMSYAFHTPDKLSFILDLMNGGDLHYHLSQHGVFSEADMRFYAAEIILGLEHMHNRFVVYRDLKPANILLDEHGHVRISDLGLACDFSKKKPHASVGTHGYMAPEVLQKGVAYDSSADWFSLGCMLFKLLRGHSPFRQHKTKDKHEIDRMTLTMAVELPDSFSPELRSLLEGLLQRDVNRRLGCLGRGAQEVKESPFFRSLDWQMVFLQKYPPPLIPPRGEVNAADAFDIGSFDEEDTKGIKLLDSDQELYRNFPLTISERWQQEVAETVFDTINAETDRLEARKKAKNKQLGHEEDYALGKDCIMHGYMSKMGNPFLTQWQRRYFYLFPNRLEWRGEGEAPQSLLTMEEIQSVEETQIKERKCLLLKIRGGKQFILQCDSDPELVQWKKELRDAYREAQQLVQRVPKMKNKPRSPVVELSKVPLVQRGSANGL
Chain of Integrin beta-1 (Homo sapiens) + Integrin alpha-4 (Homo sapiens) (P05556 whole entry, looked up): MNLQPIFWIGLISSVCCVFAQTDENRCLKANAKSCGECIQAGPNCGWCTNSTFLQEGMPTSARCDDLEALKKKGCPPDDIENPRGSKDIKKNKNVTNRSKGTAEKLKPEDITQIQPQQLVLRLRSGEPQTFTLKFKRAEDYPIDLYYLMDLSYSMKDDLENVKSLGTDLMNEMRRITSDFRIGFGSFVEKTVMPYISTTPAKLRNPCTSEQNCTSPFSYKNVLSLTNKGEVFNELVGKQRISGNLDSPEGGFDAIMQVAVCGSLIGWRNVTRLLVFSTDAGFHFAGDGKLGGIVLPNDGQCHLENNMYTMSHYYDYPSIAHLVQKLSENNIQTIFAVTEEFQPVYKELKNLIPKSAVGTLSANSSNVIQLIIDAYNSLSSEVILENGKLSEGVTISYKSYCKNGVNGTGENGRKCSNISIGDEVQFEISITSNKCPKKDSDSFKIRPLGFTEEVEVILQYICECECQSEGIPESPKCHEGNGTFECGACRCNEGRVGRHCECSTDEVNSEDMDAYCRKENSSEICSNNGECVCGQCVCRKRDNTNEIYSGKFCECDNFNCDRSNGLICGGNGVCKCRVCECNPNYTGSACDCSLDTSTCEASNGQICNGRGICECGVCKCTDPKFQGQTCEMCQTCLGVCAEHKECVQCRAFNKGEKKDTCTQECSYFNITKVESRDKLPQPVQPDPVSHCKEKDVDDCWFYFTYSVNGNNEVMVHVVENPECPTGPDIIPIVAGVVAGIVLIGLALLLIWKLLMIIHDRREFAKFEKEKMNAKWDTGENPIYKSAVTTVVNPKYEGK
Chain of Integrin beta-1 (Homo sapiens) + Integrin alpha-4 (Homo sapiens) (P13612 whole entry, looked up): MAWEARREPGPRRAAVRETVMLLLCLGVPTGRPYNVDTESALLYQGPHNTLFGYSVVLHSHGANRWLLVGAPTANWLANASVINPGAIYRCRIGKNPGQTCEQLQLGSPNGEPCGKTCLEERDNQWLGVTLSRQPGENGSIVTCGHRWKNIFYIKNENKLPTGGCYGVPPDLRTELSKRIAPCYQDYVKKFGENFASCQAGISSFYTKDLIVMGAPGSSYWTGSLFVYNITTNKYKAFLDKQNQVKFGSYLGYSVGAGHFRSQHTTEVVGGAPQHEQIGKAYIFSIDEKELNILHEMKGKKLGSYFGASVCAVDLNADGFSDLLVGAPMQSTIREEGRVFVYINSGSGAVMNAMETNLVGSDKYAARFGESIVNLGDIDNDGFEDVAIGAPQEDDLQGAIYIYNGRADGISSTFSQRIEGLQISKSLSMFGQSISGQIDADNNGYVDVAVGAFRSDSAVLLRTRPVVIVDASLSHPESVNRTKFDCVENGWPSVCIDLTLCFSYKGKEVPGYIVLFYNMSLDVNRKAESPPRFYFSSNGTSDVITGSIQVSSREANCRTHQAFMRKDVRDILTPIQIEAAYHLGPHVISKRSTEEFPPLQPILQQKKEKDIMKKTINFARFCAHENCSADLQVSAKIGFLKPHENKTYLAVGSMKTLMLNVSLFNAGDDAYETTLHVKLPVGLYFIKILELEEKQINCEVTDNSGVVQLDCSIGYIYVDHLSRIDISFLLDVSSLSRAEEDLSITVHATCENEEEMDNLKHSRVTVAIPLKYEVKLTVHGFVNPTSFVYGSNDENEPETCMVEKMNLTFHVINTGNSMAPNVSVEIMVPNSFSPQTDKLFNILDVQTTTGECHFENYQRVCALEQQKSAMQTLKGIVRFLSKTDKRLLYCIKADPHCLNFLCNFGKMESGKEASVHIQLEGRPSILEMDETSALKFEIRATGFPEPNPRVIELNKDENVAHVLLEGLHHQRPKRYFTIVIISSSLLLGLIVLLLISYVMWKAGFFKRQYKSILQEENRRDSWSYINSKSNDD
Chain of ATP-binding cassette sub-family B member 6 (Homo sapiens) (Q9NP58 whole entry, looked up): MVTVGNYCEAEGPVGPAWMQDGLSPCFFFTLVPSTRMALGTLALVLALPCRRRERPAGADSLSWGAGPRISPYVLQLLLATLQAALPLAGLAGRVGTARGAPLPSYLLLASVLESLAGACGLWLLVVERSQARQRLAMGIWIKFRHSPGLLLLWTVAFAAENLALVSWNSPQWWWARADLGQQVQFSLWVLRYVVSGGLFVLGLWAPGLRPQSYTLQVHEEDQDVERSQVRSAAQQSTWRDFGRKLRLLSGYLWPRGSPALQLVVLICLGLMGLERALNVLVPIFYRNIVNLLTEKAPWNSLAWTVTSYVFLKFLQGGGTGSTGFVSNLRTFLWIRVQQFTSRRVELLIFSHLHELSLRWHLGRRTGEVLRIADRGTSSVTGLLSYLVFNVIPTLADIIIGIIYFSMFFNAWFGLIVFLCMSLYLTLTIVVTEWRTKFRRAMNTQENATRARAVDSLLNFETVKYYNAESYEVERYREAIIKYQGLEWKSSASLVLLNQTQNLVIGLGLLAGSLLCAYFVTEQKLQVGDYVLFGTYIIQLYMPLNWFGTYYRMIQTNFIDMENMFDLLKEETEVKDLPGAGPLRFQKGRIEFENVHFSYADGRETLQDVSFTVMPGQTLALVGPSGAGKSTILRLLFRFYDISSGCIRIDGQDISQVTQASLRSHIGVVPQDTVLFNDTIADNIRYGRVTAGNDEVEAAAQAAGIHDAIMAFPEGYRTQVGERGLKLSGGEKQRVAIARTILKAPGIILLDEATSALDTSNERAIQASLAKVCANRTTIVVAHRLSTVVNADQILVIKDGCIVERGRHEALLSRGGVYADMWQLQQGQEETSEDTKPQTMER
Chain of AP-2 complex subunit beta (Homo sapiens) (P63010 whole entry, looked up, the tested form may be a part, one chain of several): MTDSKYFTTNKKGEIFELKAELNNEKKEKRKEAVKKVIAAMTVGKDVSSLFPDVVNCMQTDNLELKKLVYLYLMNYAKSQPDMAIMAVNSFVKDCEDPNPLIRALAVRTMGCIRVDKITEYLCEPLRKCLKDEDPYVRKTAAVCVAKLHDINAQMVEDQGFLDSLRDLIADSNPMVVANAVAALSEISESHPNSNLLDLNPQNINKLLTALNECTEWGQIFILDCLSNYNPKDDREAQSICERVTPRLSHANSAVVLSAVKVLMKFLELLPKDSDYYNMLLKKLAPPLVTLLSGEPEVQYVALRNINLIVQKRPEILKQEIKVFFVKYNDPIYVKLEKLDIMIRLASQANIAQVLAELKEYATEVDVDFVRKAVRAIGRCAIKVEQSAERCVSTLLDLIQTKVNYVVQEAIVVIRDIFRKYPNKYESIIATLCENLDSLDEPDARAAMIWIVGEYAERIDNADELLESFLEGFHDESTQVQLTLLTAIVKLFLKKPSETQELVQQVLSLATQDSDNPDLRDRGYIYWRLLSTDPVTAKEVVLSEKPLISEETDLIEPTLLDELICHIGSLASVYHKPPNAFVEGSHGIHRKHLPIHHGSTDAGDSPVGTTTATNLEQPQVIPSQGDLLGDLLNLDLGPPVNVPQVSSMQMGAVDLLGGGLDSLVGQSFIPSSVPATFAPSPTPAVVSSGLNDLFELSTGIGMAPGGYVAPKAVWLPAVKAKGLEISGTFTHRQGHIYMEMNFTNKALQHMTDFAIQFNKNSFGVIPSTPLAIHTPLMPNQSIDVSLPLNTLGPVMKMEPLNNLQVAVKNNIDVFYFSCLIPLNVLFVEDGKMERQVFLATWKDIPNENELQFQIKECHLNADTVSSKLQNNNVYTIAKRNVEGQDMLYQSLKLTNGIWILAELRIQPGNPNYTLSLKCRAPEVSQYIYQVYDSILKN

Question: For `C[C@]12CCC(=O)C=C1CC[C@@H]1[C@@H]2C(=O)C[C@@]2(C)[C@H]1CC[C@]2(O)C(=O)CO`, which percent of DMSO control GFP [1] is on record?
Answer: 89.8% (inactive)

Question: What about the GFP response vs DMSO [2] of the same compound?
Answer: 125% (inactive)

Question: What about the percent response of DMSO control [3] of the same compound?
Answer: 108% (inactive)

Question: And the GFP response vs DMSO [4]?
Answer: 88% (inactive)

Question: What about the GFP response vs DMSO [5] of the same compound?
Answer: 97% (inactive)

Question: What about the GFP response vs DMSO [5, 21] of the same compound?
Answer: 97.3%

Question: What about the GFP response vs DMSO [5, 22] of the same compound?
Answer: 98.1%

Question: And the GFP response relative to DMSO [6]?
Answer: 96.5% (inactive)

Question: What about the GFP response relative to DMSO [6, 23] of the same compound?
Answer: 99.3%

Question: And the GFP response relative to DMSO [6, 24]?
Answer: 94.6%

Question: What about the GFP response vs DMSO [7] of the same compound?
Answer: 102% (inactive)

Question: What about the GFP response, % of DMSO [8] of the same compound?
Answer: 99.3% (inactive)

Question: And the GFP response, % of DMSO [8, 21]?
Answer: 100%

Question: What about the GFP response, % of DMSO [8, 22] of the same compound?
Answer: 99.1%

Question: And the double positive events [9]?
Answer: 61.9%

Question: And the vesicle binding response [9]?
Answer: 136% (inactive)

Question: And the inhibition [10]?
Answer: 14.2% (inactive)

Question: What about the superoxide response (% of plate) [11] of the same compound?
Answer: 94.9% (inactive)

Question: And the aptamer binding inhibition [12]?
Answer: 4% (inactive)

Question: And the response [13]?
Answer: -5.55% (inactive)

Question: What about the inhibition [14] of the same compound?
Answer: -9.52% (inactive)

Question: And the response [15]?
Answer: 1.03% (inactive)

Question: What about the binding (% of control) [16] of the same compound?
Answer: 101% (inactive)

Question: And the efflux inhibition (fraction of control) [17]?
Answer: 0.3 (inactive)

Question: And the inhibition [18]?
Answer: 14% (inactive)

Question: What about the differentiation response [19] of the same compound?
Answer: 14.7% (inactive)

Question: Which percent of DMSO control GFP [1] does the source give for `Cc1ccc2[nH]c3c(c2c1)CN(C(=O)CN1CCSCC1)CC3` here?
Answer: 100% (inactive)

Question: And the GFP response vs DMSO [2]?
Answer: 93% (inactive)

Question: What about the percent response of DMSO control [3] of the same compound?
Answer: 101% (inactive)

Question: What about the GFP response vs DMSO [4] of the same compound?
Answer: 102% (inactive)

Question: What about the GFP response, % of DMSO [20] of the same compound?
Answer: 101% (inactive)

Question: And the double positive events [9]?
Answer: 60.8%

Question: What about the vesicle binding response [9] of the same compound?
Answer: 66.8% (inactive)

Question: And the inhibition [10]?
Answer: -51.3% (inactive)

Question: And the aptamer binding inhibition [12]?
Answer: 0% (inactive)

Question: What about the response [13] of the same compound?
Answer: -263% (inactive)

Question: And the inhibition [14]?
Answer: -3.3% (inactive)

Question: What about the response [15] of the same compound?
Answer: 0.82% (inactive)

Question: What about the binding (% of control) [16] of the same compound?
Answer: 439% (inactive)

Question: And the efflux inhibition (fraction of control) [17]?
Answer: -0.04 (inactive)

Question: What about the differentiation response [19] of the same compound?
Answer: 28.6% (inactive)

Question: With `O=c1[nH]c(=O)n([C@H]2C[C@H](O)[C@@H](CO)O2)cc1F` as the compound, how does the percent of DMSO control GFP [1] read?
Answer: 91.1% (inactive)

Question: And the GFP response vs DMSO [2]?
Answer: 142% (active)

Question: What about the percent response of DMSO control [3] of the same compound?
Answer: 101% (inactive)

Question: What about the GFP response vs DMSO [4] of the same compound?
Answer: 93.5% (inactive)

Question: What about the GFP response vs DMSO [5] of the same compound?
Answer: 98.6% (inactive)

Question: And the GFP response vs DMSO [5, 21]?
Answer: 97.8%

Question: What about the GFP response vs DMSO [5, 22] of the same compound?
Answer: 99.2%

Question: What about the GFP response relative to DMSO [6] of the same compound?
Answer: 97.3% (inactive)

Question: And the GFP response relative to DMSO [6, 23]?
Answer: 96.6%

Question: What about the GFP response relative to DMSO [6, 24] of the same compound?
Answer: 97.2%

Question: What about the GFP response vs DMSO [7] of the same compound?
Answer: 101% (inactive)

Question: And the GFP response, % of DMSO [8]?
Answer: 93.4% (inactive)

Question: What about the GFP response, % of DMSO [8, 21] of the same compound?
Answer: 93.7%

Question: And the GFP response, % of DMSO [8, 22]?
Answer: 93.7%

Question: And the double positive events [9]?
Answer: 72.9%

Question: And the vesicle binding response [9]?
Answer: 155% (inactive)

Question: And the inhibition [10]?
Answer: 4.52% (inactive)

Question: What about the superoxide response (% of plate) [11] of the same compound?
Answer: 94.8% (inactive)

Question: What about the aptamer binding inhibition [12] of the same compound?
Answer: 9% (inactive)

Question: What about the response [13] of the same compound?
Answer: -2.6% (inactive)

Question: And the inhibition [14]?
Answer: 1.52% (inactive)

Question: What about the response [15] of the same compound?
Answer: -0.54% (inactive)

Question: What about the binding (% of control) [16] of the same compound?
Answer: 98% (inactive)

Question: And the efflux inhibition (fraction of control) [17]?
Answer: -0.38 (inactive)

Question: What about the inhibition [18] of the same compound?
Answer: 11% (inactive)

Question: And the differentiation response [19]?
Answer: -5.73% (inactive)

Question: Which percent of DMSO control GFP [1] does the source give for `Cc1cc(C(C)(C)C)cc(C)c1CC1=NCCN1` here?
Answer: 93.7% (inactive)

Question: What about the GFP response vs DMSO [2] of the same compound?
Answer: 133% (inactive)

Question: What about the percent response of DMSO control [3] of the same compound?
Answer: 96.6% (inactive)

Question: And the GFP response vs DMSO [4]?
Answer: 77.6% (inactive)

Question: And the double positive events [9]?
Answer: 62.8%

Question: And the vesicle binding response [9]?
Answer: 214% (inactive)

Question: And the inhibition [10]?
Answer: 18.1% (inactive)

Question: What about the superoxide response (% of plate) [11] of the same compound?
Answer: 104% (inactive)

Question: And the aptamer binding inhibition [12]?
Answer: 1% (inactive)

Question: What about the response [13] of the same compound?
Answer: -5.36% (inactive)

Question: And the inhibition [14]?
Answer: 5.97% (inactive)

Question: What about the response [15] of the same compound?
Answer: -7.49% (inactive)

Question: And the binding (% of control) [16]?
Answer: 98.5% (inactive)

Question: And the efflux inhibition (fraction of control) [17]?
Answer: 0.12 (inactive)

Question: And the inhibition [18]?
Answer: 10% (inactive)

Question: What about the differentiation response [19] of the same compound?
Answer: 2.46% (inactive)
